Experiment [1] is described as follows: qHTS assay to identify small molecule agonists of the RXR signaling pathway - cell viability counter screen (AID 1159529). For activity change, negative = cytotoxicity: series mostly up to about 77 µM. Note: nearly all actives have a fitted effect of over 50% in size. Note: potency is the fitted concentration of half-maximal effect. Put shortly:
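RXR-alpha-UAS-bla HEK 293T cells in medium with 2% charcoal-stripped FBS were pre-incubated 5 hr, then compound-treated 16 hr at 37 C. Viability was read by CellTiter-Glo luminescence in the same wells as the beta-lactamase assay, with tetraoctyl ammonium bromide as positive control.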

The nature of experiment [2]: qHTS assay to identify small molecule antagonists of the retinoid acid receptor (RAR) signaling pathway - cell viability counter screen (AID 1159551). Note: nearly all actives have a fitted effect of over 35% in size. Note: potency is the fitted concentration of half-maximal effect. Put shortly:
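Viability of C3RL4 cells is quantified from ATP by luminescence after 6 h treatment at 37 C with compounds and 1 uM retinol.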
(In general: In qHTS, concentration-response curves come from the screen itself.)

Experiment [3] is described as follows: qHTS assay to identify small molecule antagonists of the retinoic acid receptor (RAR) signaling pathway (AID 1159552; note: nearly all actives have a fitted effect of over 50% in size; note: potency is the fitted concentration of half-maximal effect). The essentials:
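Retinol signaling pathway inhibitors screened in C3RL4 RARE-luciferase reporter cells seeded overnight at 37 C, then compounds added with 1 uM (final) retinol as pathway substrate. After 6 hr at 37 C, luciferase luminescence read after 30 min at room temperature.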

Experiment [4] is described as follows: qHTS assay to identify small molecule agonists of the retinoic acid receptor (RAR) signaling pathway (AID 1159553). Note: potency is the fitted concentration of half-maximal effect. The essentials:
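Compounds dissolved in DMSO were pinned onto C3RL4 cells seeded the previous day, and plates were held 6 hr at 37 C. RARE-driven luciferase output was then read by luminescence.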

Experiment [5] in a line: qHTS assay to identify small molecule antagonists of the estrogen related receptor (ERR) signaling pathway (AID 1224819;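 note: luminescence from an ERR-driven luciferase reporter measured with One-Glo reagent; series mostly up to about 46 µM; nearly all actives have a fitted effect of over 50% in size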). The essentials: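 ERR reporter cells were plated at 2,000 cells/well and left 6 h at 37 C/5% CO2 before pin-tool transfer of compounds in DMSO. After 18 h at 37 C, One-Glo was added and luminescence was read 30 min later at room temperature.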
Experiment [6] concerns estrogen-related receptor alpha (ERRalpha) with PGC-1alpha coactivator, human. As to the kind of experiment: qHTS assay to identify small molecule antagonists of the estrogen related receptor signaling pathway with the pleiotropic PPARgamma coactivator (PGC) (AID 1224821; calls by dose curve;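 note: series mostly up to about 46 µM; lower luminescence signal means antagonism of PGC/ERR signalling; nearly all actives have a fitted effect of over 50% in size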). Put shortly: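 PGC/ERR reporter cells; 6 h pre-incubation 37 C/5% CO2; pin-tool compound in DMSO, 18 h 37 C; One-Glo added, 30 min RT; luminescence read. qHTS antagonist mode.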

A short description of experiment [7]: qHTS assay to identify small molecule antagonists of the estrogen related receptor (ERR) signaling pathway - cell viability counter screen (AID 1224818).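 Note: series mostly up to about 46 µM; viability measured after 17.5 h of compound exposure.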 Put shortly:
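Cytotoxicity check run alongside the ERR antagonist screen: cells exposed to test compounds 17.5 h at 37 C, viability taken as CellTiter-Fluor fluorescence intensity.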

Experiment [8] is described as follows: qHTS assay to identify small molecule antagonists of the estrogen related receptor signaling pathway with the pleiotropic PPARgamma coactivator (PGC) cell viability counter screen (AID 1224822;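 note: series mostly up to about 46 µM; viability read after 17.5 h compound exposure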). Put shortly:
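Viable cell signal (CellTiter-Fluor, 30 min, 37 C/5% CO2) was measured in PGC/ERR cells after a 17.5 h compound incubation.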

Each structure is given as a SMILES string. Results filed as inconclusive are left out. Values without a mark were called inactive. The source made the active and inactive calls. Unless noted, calls come from the whole dose curve; as a rule, active = well fitted curve in the direction sought with a large enough effect in the repeat runs; inconclusive = weak or mixed curves; inactive = no such curve, though single readings can be large; an effect the other way counts as inactive or inconclusive.
% is set by controls: 0 for no effect and ±100 for the full control effect.

Turning to `O=C(CBr)Nc1ccc(Cl)cc1C(=O)c1ccccc1F`, the Potency result in experiment [1] and in experiment [2] was “inactive” throughout.

Consider `IC(I)=C(I)I`, for which the values for the Potency in experiment [1], in experiment [2] and in experiment [3] were 12.3 µM (active), 30.6 µM (active) and 2.73 µM (active), respectively.

`S=C=NCc1ccccc1`: the Potency result in experiment [1], in experiment [2] and in experiment [3] was “inactive” in each case.

With `CC(=O)C(C)(C)C`, the Potency entry in experiment [1], in experiment [2] and in experiment [3] was “inactive” in each case.

For the compound `CCc1ccc(C(=O)NN(C(=O)c2cc(C)cc(C)c2)C(C)(C)C)cc1`, the Potency entry in experiment [1], in experiment [2] and in experiment [3] was “inactive” throughout.

In the case of `CO[C@@H]1[C@H](OC(=O)NC(=O)CCl)CC[C@]2(CO2)[C@H]1[C@@]1(C)O[C@@H]1CC=C(C)C`, the values for the activity change, negative = cytotoxicity in experiment [1] and in experiment [2] were -19.4% [at 15.8 µM] and 2.96% [at 19 µM], respectively. The activity, negative = inhibition in experiment [3] is 1.57% [at 19 µM].

As for `O=C1CN=C(c2ccccc2)c2cc(Cl)ccc2N1CC1CC1`, the Potency entry in experiment [1], in experiment [2], in experiment [3] and in experiment [4] was “inactive” throughout.

On to `COC(C)(C)CCC[C@H](C)C/C=C/C(C)=C/C(=O)OC(C)C`, for which the Potency entry in experiment [1], in experiment [2] and in experiment [3] was “inactive” each time.

As for `O=C(O)COc1ccc(Cl)cc1`, the Potency result in experiment [1], in experiment [2] and in experiment [3] was “inactive” throughout.

In the case of `N#CCC#N`, the Potency result in experiment [1] and in experiment [2] was “inactive” each time.

As to `O=S1(=O)OC(c2cc(Br)c(O)c(Br)c2)(c2cc(Br)c(O)c(Br)c2)c2ccccc21`, the Potency entry in experiment [1] is “inactive”. The Potency in experiment [2] is 19.9 µM (active); in experiment [3], 25 µM (active).

In the case of `CCCCOC(=O)c1ccccc1C(=O)OCc1ccccc1`, the compound was classed as inactive in experiment [5]. The Potency entry in experiment [6] is “inactive”.

Consider `c1cc2ccc3cccc4ccc(c1)c2c34`, for which the Potency result in experiment [6] is “inactive”.

As for `Cc1ccc(-c2c(Cl)nc(C#N)n2S(=O)(=O)N(C)C)cc1`, the Potency result in experiment [2] and in experiment [3] was “inactive” throughout. In experiment [4], the Potency was 68.5 µM (active).

Take `CCOP(=S)(OCC)Oc1cc(Cl)c(Br)cc1Cl`: the Potency result in experiment [2], in experiment [3] and in experiment [4] was “inactive” in each case.

With `N#Cc1cc(I)c(O)c(I)c1`, the Potency entry in experiment [2] and in experiment [4] was “inactive” each time. In addition, the Potency in experiment [3] is 68.6 µM (active).

With `COC(=O)C(C)N(C(=O)Cc1ccccc1)c1c(C)cccc1C` (centres undefined), the Potency result in experiment [2] and in experiment [3] was “inactive” throughout.

For `CCOP(=O)(OCC)O/C(=C/Cl)c1ccc(Cl)cc1Cl`, the Potency entry in experiment [2] and in experiment [4] was “inactive” in each case.

Take `O=C(Nc1ccccc1)Nc1ccnc(Cl)c1`: the Potency entry in experiment [2] and in experiment [3] was “inactive” throughout.

For `C=CC(=O)OC(C)(C)C`, the Potency result in experiment [2], in experiment [3] and in experiment [4] was “inactive” in each case.

Turning to `COc1nn(CSP(=S)(OC)OC)c(=O)s1`, the Potency entry in experiment [2] and in experiment [8] was “inactive” each time. Moreover, the result in experiment [7] was inactive.

For `O=C(O)C1(c2ccc3c(c2)OC[C@H](Cc2ccc(-c4ccccc4)cc2)[C@H]3O)CCCC1`, the Potency entry in experiment [2], in experiment [3] and in experiment [4] was “inactive” throughout.

Take `CCOC(=O)COc1cc(-c2nn(C)c(OC(F)F)c2Cl)c(F)cc1Cl`: the Potency entry in experiment [2], in experiment [3] and in experiment [4] was “inactive” in each case.

Turning to `CCCCC(CC)COP(=O)(Oc1ccccc1)Oc1ccccc1` (centres undefined), the Potency result in experiment [2], in experiment [3] and in experiment [4] was “inactive” in each case.

As for `BrCC(Br)C1CCC(Br)C(Br)C1` (centres undefined), the Potency result in experiment [2] and in experiment [4] was “inactive” throughout.

As for `BrCCCCBr`, the Potency result in experiment [2] and in experiment [3] was “inactive” throughout.

The record behind these values is PubChem BioAssay (Tox21).
